# Screening results (PubChem BioAssay)
# The list is not random: actives were taken first. Their share in the collection is about 10%.
# HP1b chromo inh: inhibitors of HP1-beta chromodomain binding to methylated histone tails | P83916 | AlphaScreen HP1-beta / biotin-H3K9me3 peptide binding | Potency, µM (series often up to 114 µM), for the others: at the highest dose activity change, negative = inhibition, usual class: inhibitors | 390,000 compounds, 0.56% hits | AID 540317; further: potency means the concentration at half of the fitted maximal effect; nearly all actives have a fitted effect of over 70% in size
#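 AlphaScreen: HP1-beta (50 nM) preformed 30 min with biotin-H3(1-18)K9me3 peptide (50 nM) in PBS pH 7.4, 0.01% Tween-20. Compound added for 30 min at RT, then streptavidin donor/nickel chelate acceptor beads (10 ug/mL) for 30 min.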
# JMJD2A Tudor: blocks the human JMJD2A Tudor domain. AID 504339. AlphaScreen JMJD2A-Tudor / H3K4me3 peptide binding. Potency, µM (series often up to 114 µM), for inactives: at the highest dose activity change, negative = inhibition, actives largely listed as inhibitors. O75164. 390,000 compounds, 4.4% hits; further: potency means the concentration at half of the fitted maximal effect; on the % scale 0 is the no-effect control and ±100 the full control effect; nearly all actives have a fitted effect of over 50% in size
# BAZ2B inh: BAZ2B (human) inhibition; AlphaScreen BAZ2B-H3K14Ac peptide displacement; Q9UIF8; Potency, µM (doses to about 114 µM), without a hit: top-dose activity change, negative = inhibition, actives largely listed as inhibitors; 360,000 compounds, 4.4% hits; AID 504333; further: potency means the concentration at half of the fitted maximal effect; on the % scale 0 is the no-effect control and ±100 the full control effect; nearly all actives have a fitted effect of over 60% in size
#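 Inhibition is scored as reduced AlphaScreen emission. The BAZ2B/b-H3(5-23)K14Ac complex (50 nM each) in PBS pH 7.4, 0.01% Tween-20 meets compound (up to 110 uM) for 30 min at RT before bead addition.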
# Six1-Eya2 inh: blocks human Six1 binding to Eya2; Q15475+O00167; activity change, % (no concentration beside the values); AID 651725; 360,000 compounds, 0.56% hits; AlphaScreen GST-Six1/His-Eya2 binding, biochemical; hits give low values; in the data active means activity change below about -65%; inconclusive means mostly about -30% to -63%; further: on the % scale 0 is the no-effect control and ±100 the full control effect
#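 Compounds are tested against tagged Six1 and Eya2 proteins bridged by glutathione donor and nickel acceptor beads; after a one-hour incubation at 37 °C without light, AlphaScreen emission is recorded.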
# G9a inh: blocks human histone lysine methyltransferase G9a; 350,000 compounds, 8.8% hits; G9a H3K9 monomethylation, AlphaScreen, 2 h; Q96KQ7; Potency, µM (doses to about 102 µM), inactives show at the highest dose activity, negative = inhibition, usual class: inhibitors; further: potency means the concentration at half of the fitted maximal effect; on the % scale 0 is the no-effect control and ±100 the full control effect; nearly all actives have a fitted effect of over 75% in size
#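 Compounds were preincubated with 20 nM G9a for 15 min, after which biotinylated H3K9 peptide (500 nM) and SAM (20 uM) started a 2 h room-temperature reaction. Monomethylated product was quantified by antibody-based AlphaScreen chemiluminescence.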
# CtBP-E1A inh: blocks the CtBP interaction with E1A | AlphaScreen GST-E1A/His-CtBP binding, 1536-well; hits give low values | 340,000 compounds, 0.49% hits | activity change, % (concentration not given with the values); in the data active means activity change below about -65%; inconclusive means mostly about -30% to -63%; further: on the % scale 0 is the no-effect control and ±100 the full control effect
#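 GST-E1A and His-tagged CtBP (125 nM each as 5X stock) were preincubated with pin-transferred compound for 2 h at 37 °C in the dark, then glutathione donor and nickel acceptor beads were added for 1 h before AlphaScreen reading.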
# Active calls of the source: *; ? = inconclusive; · = no result shown; [ ] = remark or other dose. Unless noted, the call rests on the fitted dose curve; in most records, active means well fitted inhibition curve with a large enough effect; inconclusive means small, poorly fitted or top-dose-only effect; inactive means no such curve, though single readings can be large or run the other way.
SMILES,HP1b chromo inh,JMJD2A Tudor,BAZ2B inh,Six1-Eya2 inh,G9a inh,CtBP-E1A inh
CCOC(=O)c1ccc(NC(=O)c2ccc3c(c2)CCN3S(=O)(=O)c2ccc(Cl)cc2)cc1,46%,-14%,-4%,·,2%[59 µM],·
CCN(CC)S(=O)(=O)c1cccc(C(=O)Nc2sc3c(c2C#N)CCC(C)C3)c1 (centres undefined),25%,-16%,-20%,·,22%[59 µM],·
Cc1ccc(CNc2ccc3c(c2)OCO3)cc1,-24%,45µM*,50µM*,-14,?,-13
COc1ccc(OCC(=O)Nc2ccc(NC(=O)c3cccs3)c(OC)c2)cc1,0%,-23%,-9%,6,1%,3
CCn1c(CN2CCOCC2)nc2cc(NC(=O)c3ccc([N+](=O)[O-])cc3)ccc21,32%,-13%,-2%,·,-19%[59 µM],·
C[C@H]1COc2cc(N(C)CCO)ccc2S(=O)(=O)N1,·,·,·,1,·,7
Fc1ccc(Cn2nnnc2C(c2ccc(Cl)cc2)N2CCSCC2)cc1 (centres undefined),4%,56µM*,-1%,-1,50µM*,11
COc1ccc(C(=O)OC2=C(C(=O)c3ccccc3)N(C)S(=O)(=O)c3ccccc32)cc1OC,-5%,-30%,?,·,20µM*,·
COCCN(C(=O)C1CCC1)c1nnc(-c2cccnc2)s1,55%,-6%,-20%,0,1%[59 µM],2
COc1ccc(-n2c(=O)c(-c3ccc(F)cc3)nc3cnc(N4CCOCC4)nc32)cc1,·,·,·,·,4%[0.501 µM],·
Cc1nn(C(C)c2n[nH]c(=S)n2-c2ccc(F)cc2)c(C)c1[N+](=O)[O-] (centres undefined),18%,25µM*,0%,2,4.5µM*,-2
FC(F)(F)c1ccccc1-c1cncnc1NCCN1CCOCC1,·,·,·,·,-1%[0.501 µM],·
CCOC(=O)C(Cc1ccnc2ccccc12)=NO,7%[57 µM],-19%,·,10,·,2
CCCCOc1ccc(CN2CCSCC2)cc1,?,28µM*,5%,0,·,-8
CCCNC(=O)CN1CCN(c2ncc(NC(=O)c3ccc(Cl)cc3)cc2C(=O)O)CC1,-23%,71µM*,50µM*,·,?,·
COc1ccc(C)c2sc(N(Cc3cccnc3)C(=O)c3cccs3)nc12,16%,-16%,-6%,·,7%[59 µM],·
O=C(CSc1nc2ccccc2nc1Cc1ccccc1)Nc1ccc2c(c1)OCO2,17%[57 µM],-12%,4%,·,1%[59 µM],·
CCCc1[nH]n(-c2ccc([N+](=O)[O-])cc2)c(=O)c1C(C)=NCc1ccncc1,-8%,?,-29%,-5,35µM*,-10
Cn1c(N)c(C(=O)Nc2c(Cl)cccc2Cl)sc1=S,-22%,-31%,-37%,-11,50µM*,0
O=C(CSC(=S)N1CCCC1)c1cc(Br)cc(Br)c1O,?,?,40µM*,-5,20µM*,9
N#Cc1c(NCCN)nc(NCc2ccccc2)c2c1CCN(Cc1ccccc1)C2,-15%,?,?,-15,45µM*,-23
CCN(CC)C1CCN(C(=O)c2ccc(OC3CCN(Cc4ccccn4)CC3)cc2)C1 (centres undefined),20%,-13%,-9%[57.1 µM],-1,-14%,0
Cc1ccc(N2C(=O)C3C4C=CC(CNC(=S)N5CCN(c6ccccc6)CC5)(O4)C3C2=O)cc1 (centres undefined),?,?,·,2,2.2µM*,·
COC(=O)Sc1nc(N2CCOCC2)c2c(c1C#N)CC(C)(C)OC2,63%,?,10%,-3,7.9µM*,2
